Assay results: PubChem BioAssay AID1053124 (Broad Institute, 2014)
Potency and affinity values are given separately. Active and inactive are the calls of the source.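 How the source made its calls: active means cell killing whose fitted half-effect concentration is at most twice the top valid dose tested; inconclusive means flat curve with 30 to 70% killing, or a poor fit; inactive means effect in the rising direction, plus the rest.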

experiment: A549 cell cytotoxicity, dose response, cytotoxicity control, ATP luminescence, cherry-pick, set 2 (AID 1053124); settings: A549 viability, ATP luminescence (CellTiter-Glo), 72 h; series mostly up to 26 µM

Row | Structure (SMILES) | outcome
1 | COc1cc(C(=O)OCC(C)=O)cc(NC(=O)c2ccco2)c1OC | inactive
2 | CCOC(=O)c1c2ccc(OCC(=O)NN)cc2n2ccccc12 | inactive
3 | CCOCCCNc1c(CC)c(C)c(C#N)c2nc3ccccc3n12 | inactive
4 | COc1cccc(N2CCN(C(=O)C3CCCN(S(=O)(=O)c4cnc[nH]4)C3)CC2)c1 (centres undefined) | inactive
5 | COc1cccc2c(=O)c3c(cnn3C)n(C)c12 | inactive
6 | CC(=O)c1sc(N/N=C\c2ccc(N(C)C)cc2)nc1C | inactive
7 | O=C(O)c1cccc(Nc2nc(-c3cc4ccccc4oc3=O)cs2)c1 | inactive
8 | CC1CCCCC1NC(=O)CN1C(=O)c2cccc(N)c2C1=O (centres undefined) | inactive
9 | N#C/C(=C\c1ccc(N2CCOCC2)o1)C(=O)NCCc1ccccc1 | inactive
10 | Cc1ccc(OCC(=O)NNc2c3ccccc3nc3ccccc23)cc1 | inactive
11 | Cc1cccn2c(=O)c3cc(C(=O)NCc4ccc(F)cc4)c(=N)n(CCCN4CCOCC4)c3nc12 | inactive
12 | CC(C)CCN(CCC(C)C)CC(O)Cn1c2ccccc2c(=O)c2ccccc21 (centres undefined) | inactive
13 | CCc1nnc(NC(=O)c2ccc(-c3ccccc3F)o2)s1 | inactive
14 | COc1ccc(Cn2nnnc2C(CC(C)C)N2CCC(C(N)=O)CC2)cc1 (centres undefined) | inactive
15 | O=C(CCc1c[nH]c2ccccc12)OCC(=O)c1ccccc1 | inactive
16 | Cc1cccn2c(=O)c(/C=C(\C#N)C(N)=O)c(Oc3ccccc3)nc12 | inactive
17 | COc1ccc(C2C(C#N)=C(N)Oc3cc(O)ccc32)cc1Cl (centres undefined) | inactive
18 | Cc1c(C(=O)NCc2ccc3c(c2)OCCO3)sc(=O)n1Cc1ccccc1F | inactive
19 | C[C@H](NC(=O)c1nc[nH]c1C(=O)N[C@@H](Cc1ccccc1)C(=O)OC(C)(C)C)C(=O)OCc1ccccc1 | inactive
20 | CCC(C)n1c(=N)c(C#N)cc2c(=O)n3cc(C)ccc3nc21 (centres undefined) | inactive

Row | Structure (SMILES) | outcome
21 | CC(C)c1ccc(/C=C2\Oc3c(ccc(O)c3CN3CCN(C)CC3)C2=O)cc1 | inactive
22 | CC(=O)NNc1cc(N2CCOCC2)nc(N2CCOCC2)n1 | inactive
23 | Cc1nc2ccc(S(=O)(=O)Nc3ccc(-c4nc5cccnc5s4)cc3)cc2s1 | inactive
24 | Cc1ccc(S(=O)(=O)c2cc3c(=O)n4ccccc4nc3n(C)c2=N)cc1 | inactive
25 | CC1(C)CC(=O)C2=C(C1)OC(N)=C(C#N)[C@@H]2c1ccccc1[N+](=O)[O-] | inactive
26 | CC1CCN(C(=O)COc2cccc3c2CCN(Cc2ccccc2)C3=O)CC1 | inactive
27 | CC(=O)OC[C@@H]1CN(Cc2ccccc2)C[C@H](n2cnc3c(N(C)C(C)C)ncnc32)O1 | inactive
28 | Clc1cccc(CN2CCN(Cc3nc(CCc4ccccc4)no3)CC2)c1 | inactive
29 | CCOC(=O)c1c(C)n(C)c2ccc(OCC(O)CN3CCC(C)CC3)cc12 (centres undefined) | inactive
30 | O=c1[nH]c2ccccc2nc1/C=C/c1ccccc1 | inactive
31 | CCN(CC)CCCNc1nc(C)cc(COC)c1C#N | inactive
32 | Cc1ccc(S(=O)(=O)Nc2ccc(Nc3ccccc3)cc2)cc1 | inactive
33 | COc1cc(C(=O)NCCCNc2nc3c(C)cc(C)cc3cc2C#N)cc(OC)c1OC | inactive
34 | COCCn1c(=N)c(S(=O)(=O)c2ccc(F)cc2)cc2c(=O)n3ccccc3nc21 | inactive
35 | Cc1cccn2c(=O)c3cc(C(=O)NCC4CCCO4)c(=N)n(CC4CCCO4)c3nc12 (centres undefined) | inactive
36 | Cc1noc(C)c1S(=O)(=O)N(CC(=O)N1CCCCCC1)c1ccc(C(C)C)cc1 | inactive
37 | CCOc1ccc2nc(NCCNC(=O)CC)c(C#N)cc2c1 | inactive
38 | CC(=O)Oc1ccc2cc(-c3nc4ccccc4n3C)c(=O)oc2c1 | inactive
39 | CCCN1CCN(C(=O)c2ccc(CS(=O)c3ccc(Br)cc3)o2)CC1 (centres undefined) | inactive
